# Results published in PubChem BioAssay (NCATS).
# Values joined by “and” are separate entries in the source; they are usually repeats but may differ in a detail not shown here. Equal entries are not always repeated. Unmarked numbers belong to inactive results. Results filed as inconclusive are left out. Where a call stands in place of a potency, no number is given. Active and inactive are the calls of the source. Unless noted, calls follow the shape of the dose curve; as a rule, active = well fitted curve in the direction sought with a large enough effect; inconclusive = small, poorly fitted or top-dose-only effect, or another doubt; inactive = no such curve, though single readings can be large; an effect the other way counts as inactive or inconclusive.
# What was measured:
# [1] = biological target: Cytochrome P450 1A2 (Homo sapiens) (UniProt P05177); experiment: p450-cyp1a2 (AID 410; calls by dose curve; also: potency is read from the fitted curve at half-maximal effect)
# Summary of the method: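 20nM CYP1A2 with 100uM Luciferin-ME (at Km) in 100mM KPO4; compound preincubated 10 min, NADPH regeneration added, 60 min at room temperature. Luciferin quantified by luminescence after detection reagent; normalized to 57 uM furafylline.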
# [2] = biological target: Cytochrome P450 2C19 (Homo sapiens) (UniProt P33261); experiment: qHTS Assay for Inhibitors and Substrates of Cytochrome P450 2C19 (AID 899); also: nearly all actives have a fitted effect of over 60% in size; also: potency is read from the fitted curve at half-maximal effect
# Summary of the method: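 5 nM human CYP2C19 with 10uM Luciferin-H EGE (at KM) in 50mM KPO4, compound preincubated 10 min at 37C, then NADPH regeneration for 60 min at 37C. Luciferin read by luminescence after detection reagent; normalized to 57uM ketoconazole as full inhibition.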
# [3] = biological target: Mitogen-activated protein kinase 10 (Mus musculus) (UniProt Q61831); experiment: JNK3 AlphaScreen Assay (AID 530; active = well fitted curve in either direction with a large enough effect, not every such curve was filed as active;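 also: kinase came from lysate of stimulated human HepG2 cells; signal reports phosphorylation of biotinylated GST-cJun 1-79 at Ser73 with 10 µM ATP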)
# Summary of the method: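 Pre-activated (IL-1β/TNFα) JNK3 in HepG2 lysates phosphorylates biotin-GST-cJun(1-79), 10 uM ATP; anti-phospho-cJun(Ser73) AlphaScreen read at room temperature, pH 7.6 Tris buffer. Compounds pre-incubated 15 min as titrations.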
# [4] = biological target: Cytochrome P450 3A4 (Homo sapiens) (UniProt P08684); experiment: qHTS Assay for Activators of Cytochrome P450 3A4 (AID 885); also: nearly all actives have a fitted effect of over 65% in size
# Summary of the method: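 Human CYP3A4 (20 nM) with Luciferin-PPXE at 25 uM (its KM) in 200 mM KPO4; 10 min compound preincubation, then NADPH regeneration and 60 min reaction at RT. Luciferin read by luminescence; normalized to 57 uM ketoconazole full inhibition.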
# [5] = biological target: 3',5'-cyclic-AMP phosphodiesterase 4B (Homo sapiens) (UniProt Q07343); experiment: qHTS Assay for Inhibitors of PDE-IV (AID 607; active = well fitted activation curve with a large enough effect in the main read-out, with a control signal flat, not every such curve was filed as active)
# Summary of the method: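 HEK293 ACTOne cells with CNG channel (1000/well), endogenous PDE4; membrane potential dye, compounds up to 22.9 uM final. Fluorescence Ex 535/Em 590; RO 20-1724 (100 uM final) as reference.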
# [6] = Cell Viability - BJ (AID 421; calls by dose curve;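 also: potency is read from the fitted curve at half-maximal effect; cells exposed to compound for 40 hours at 37 °C before readout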); settings: BJ fibroblast viability, qHTS
# Summary of the method: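 Normal human BJ foreskin fibroblasts, 1500/well in complete medium, treated 40 hr at 37 °C. Cellular ATP by CellTiter-Glo luminescence; normalized to DMSO and 100 uM tamoxifen, AC50 from Hill fit.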
# [7] = Cell Viability - SK-N-SH (AID 435; calls by dose curve; also: potency is read from the fitted curve at half-maximal effect); settings: SK-N-SH neuroblastoma cell viability qHTS
# Summary of the method: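 qHTS cytotoxicity: CellTiter-Glo ATP luminescence after 40 h compound exposure of human neuroblastoma SK-N-SH cells at 37 °C. AC50 derived by Hill-equation fitting, with DMSO as basal and 100 uM tamoxifen as full inhibition.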
# [8] = Cell Viability - N2a (AID 540); settings: N2a mouse neuroblastoma cell viability; activity change, negative = cytotoxicity: at 92.2 µM (top of the series); also: nearly all actives have a fitted effect of over 45% in size; also: potency is read from the fitted curve at half-maximal effect
# Summary of the method: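 Mouse neuroblastoma N2a cells, 1500/well, exposed to compounds 40 h at 37 °C in complete medium. Viability measured as cellular ATP by CellTiter-Glo luminescence; AC50 from Hill fits of concentration-response.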
# [9] = Cell Viability - SH-SY5Y (AID 544); settings: SH-SY5Y neuroblastoma cell viability; viability change, negative = cytotoxic: at 92.2 µM (top of the series); also: nearly all actives have a fitted effect of over 55% in size; also: potency is read from the fitted curve at half-maximal effect
# Summary of the method: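 SH-SY5Y human neuroblastoma cells (1500/well) incubated 5 h, then compound-treated 40 h at 37 °C in complete medium. Viability read as intracellular ATP by CellTiter-Glo luminescence after 20 min; AC50 from Hill-equation fits of qHTS concentration-response.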
# [10] = Cell Viability - Renal Proximal Tubule (AID 545); settings: renal proximal tubule cells viability, primary cells of rat origin; activity change, negative = cytotoxicity: at 91.7 µM (top of the series); also: nearly all actives have a fitted effect of over 40% in size; also: potency is read from the fitted curve at half-maximal effect
# Summary of the method: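 Viability taken as intracellular ATP (CellTiter-Glo luminescence) after 40 hr, 37 °C compound treatment of primary proximal tubule cells from rat kidney, 1000 cells/well; Hill-equation fits of qHTS concentration-response data gave AC50.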
# [11] = Cellular Toxicity (caspase-3) HepG2 (AID 654);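 also: cells exposed to compound for 16 hours before reading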
# Summary of the method: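 HepG2 cells (1500/well) were treated 16 h at 37 °C in complete medium, then caspase 3/7 activity was read by Caspase-Glo luminescence. Data were normalized to DMSO and 100 uM tamoxifen; AC50 came from Hill-equation fits of qHTS concentration-response.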
# [12] = Cellular Toxicity (caspase-3) HUV-EC-C (AID 656)
# Summary of the method: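 Luminescent Caspase-Glo 3/7 readout after 16 h, 37 °C compound exposure of HUV-EC-C endothelial cells, 1000 per well, complete medium. AC50 derived by Hill fitting, with DMSO as baseline and 100 uM tamoxifen as full activation.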
# [13] = Cellular Toxicity (caspase-3) N2a (AID 665); settings: Potency: caspase-3 activation;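 also: compound exposure lasted 16 h at 37 °C before readout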; also: potency is read from the fitted curve at half-maximal effect
# Summary of the method: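 Mouse N2a neuroblastoma cells, 1500 per well, treated 16 h at 37 °C in complete medium; caspase-3/7 activity by Caspase-Glo luminescence after 1 h. Normalized to DMSO and 10 uM staurosporine; AC50 from Hill fits.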
# [14] = Cellular Toxicity (caspase-3) Renal Proximal Tubule (AID 667);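 also: cells exposed to compound for 16 hours at 37 °C before detection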
# Summary of the method: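 Caspase 3/7 activation measured by luminescent aminoluciferin release in primary rat proximal tubule cells after 16 hr compound exposure at 37 °C. AC50 from Hill-fitted concentration-response, scaled between DMSO and 10 uM staurosporine.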
# [15] = biological target: Peroxisome proliferator-activated receptor alpha (Homo sapiens) (UniProt Q07869); experiment: qHTS assay for small molecule agonists of the peroxisome proliferator-activated receptor alpha (PPARalpha) signaling pathway (AID 651778); settings: PathHunter PPARalpha complementation, chemiluminescence, 6 h; max response: active compounds read high
# Summary of the method: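 Enzyme-fragment complementation assay in which ligand-bound PPARalpha translocates and forms an active enzyme that generates chemiluminescence. Cells were plated overnight, exposed to compound for 6 hr at 37 C, and then given detection reagent for 60 min at room temperature.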
# [16] = qHTS assay for cell viability of HEK293 cells (AID 743288); settings: ATP luminescence (CellTiter-Glo), 18 h; max response: active compounds read low; also: nearly all actives have a fitted effect of over 50% in size; also: potency is read from the fitted curve at half-maximal effect
# Summary of the method: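 Total intracellular ATP, measured with a luciferase-coupled reagent, indicates the number of viable HEK293 cells. Exposure to test chemicals lasts 18 h at 37 C in 1,536-well format at 2,000 cells/well.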
# [17] = qHTS assay for cell viability of the p53RE-bla HCT-116 cell line (AID 743292); also: nearly all actives have a fitted effect of over 55% in size
# Summary of the method: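 Compound-exposed HCT-116 (p53RE-bla) cells, 4,000 per well, were kept 16 h at 37 C following a 5 h preincubation. Cell number was estimated from total ATP by CellTiter-Glo luminescence read after 30 min at room temperature.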
# Chain of Peroxisome proliferator-activated receptor alpha (Homo sapiens) (Q07869 whole entry, looked up, the tested form may be a part): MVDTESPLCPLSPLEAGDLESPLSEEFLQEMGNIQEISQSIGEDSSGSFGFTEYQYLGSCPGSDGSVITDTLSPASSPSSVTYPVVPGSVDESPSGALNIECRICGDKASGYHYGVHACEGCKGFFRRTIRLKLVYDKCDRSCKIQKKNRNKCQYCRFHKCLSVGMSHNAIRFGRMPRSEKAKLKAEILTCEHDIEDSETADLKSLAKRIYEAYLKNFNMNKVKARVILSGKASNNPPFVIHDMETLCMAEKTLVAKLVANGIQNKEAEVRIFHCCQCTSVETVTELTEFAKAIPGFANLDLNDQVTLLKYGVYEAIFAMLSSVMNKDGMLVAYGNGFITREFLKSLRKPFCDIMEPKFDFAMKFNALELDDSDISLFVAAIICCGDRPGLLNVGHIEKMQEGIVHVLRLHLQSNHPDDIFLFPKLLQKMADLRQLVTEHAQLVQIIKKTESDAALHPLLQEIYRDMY
# Chain of Cytochrome P450 2C19 (Homo sapiens) (P33261 whole entry, looked up): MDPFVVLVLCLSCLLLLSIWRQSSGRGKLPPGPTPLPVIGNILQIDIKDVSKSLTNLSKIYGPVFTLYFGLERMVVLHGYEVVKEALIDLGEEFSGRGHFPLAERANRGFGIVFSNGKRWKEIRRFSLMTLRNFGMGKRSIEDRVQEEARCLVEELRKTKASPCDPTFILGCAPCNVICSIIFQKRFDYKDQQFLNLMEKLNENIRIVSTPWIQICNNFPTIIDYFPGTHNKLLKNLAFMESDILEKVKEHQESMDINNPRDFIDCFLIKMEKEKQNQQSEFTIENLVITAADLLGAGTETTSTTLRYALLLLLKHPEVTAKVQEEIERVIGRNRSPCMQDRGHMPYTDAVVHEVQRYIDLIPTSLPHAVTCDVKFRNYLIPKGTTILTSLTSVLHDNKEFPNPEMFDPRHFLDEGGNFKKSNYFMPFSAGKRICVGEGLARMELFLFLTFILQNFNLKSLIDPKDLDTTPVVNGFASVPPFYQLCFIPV
# Chain of 3',5'-cyclic-AMP phosphodiesterase 4B (Homo sapiens) (Q07343 whole entry, looked up): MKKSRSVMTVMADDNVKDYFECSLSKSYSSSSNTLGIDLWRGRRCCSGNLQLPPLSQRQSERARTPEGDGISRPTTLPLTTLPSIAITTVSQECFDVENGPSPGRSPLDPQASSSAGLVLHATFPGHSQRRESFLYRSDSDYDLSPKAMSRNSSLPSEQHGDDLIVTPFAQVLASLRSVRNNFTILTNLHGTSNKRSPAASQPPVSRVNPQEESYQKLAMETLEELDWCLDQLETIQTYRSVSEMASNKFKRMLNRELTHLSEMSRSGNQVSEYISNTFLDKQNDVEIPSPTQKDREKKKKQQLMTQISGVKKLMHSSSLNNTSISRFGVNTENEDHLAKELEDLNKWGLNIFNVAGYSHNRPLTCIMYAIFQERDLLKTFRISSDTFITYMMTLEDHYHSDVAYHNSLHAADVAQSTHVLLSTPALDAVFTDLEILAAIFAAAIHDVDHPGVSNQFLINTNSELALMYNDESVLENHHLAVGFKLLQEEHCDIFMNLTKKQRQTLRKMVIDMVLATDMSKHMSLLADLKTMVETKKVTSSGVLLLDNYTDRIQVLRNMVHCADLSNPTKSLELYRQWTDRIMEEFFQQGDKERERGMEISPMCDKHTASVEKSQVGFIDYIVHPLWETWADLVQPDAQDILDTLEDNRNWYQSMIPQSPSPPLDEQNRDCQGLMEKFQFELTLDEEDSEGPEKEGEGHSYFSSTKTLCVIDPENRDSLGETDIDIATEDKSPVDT
# Chain of Cytochrome P450 1A2 (Homo sapiens) (P05177 whole entry, looked up): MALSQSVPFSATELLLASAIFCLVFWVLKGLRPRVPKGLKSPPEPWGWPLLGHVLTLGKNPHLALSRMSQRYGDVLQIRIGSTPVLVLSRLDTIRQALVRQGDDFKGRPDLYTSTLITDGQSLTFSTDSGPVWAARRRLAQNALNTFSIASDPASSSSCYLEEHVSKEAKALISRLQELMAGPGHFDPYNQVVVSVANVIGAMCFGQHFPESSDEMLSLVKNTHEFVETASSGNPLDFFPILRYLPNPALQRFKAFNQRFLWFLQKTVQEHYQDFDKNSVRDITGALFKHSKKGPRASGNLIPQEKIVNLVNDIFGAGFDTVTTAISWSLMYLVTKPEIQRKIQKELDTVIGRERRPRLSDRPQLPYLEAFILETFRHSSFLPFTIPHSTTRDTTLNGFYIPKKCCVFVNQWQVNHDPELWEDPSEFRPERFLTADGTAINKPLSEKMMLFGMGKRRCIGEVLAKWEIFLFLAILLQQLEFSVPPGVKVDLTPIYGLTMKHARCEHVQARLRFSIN
# Chain of Cytochrome P450 3A4 (Homo sapiens) (P08684 whole entry, looked up): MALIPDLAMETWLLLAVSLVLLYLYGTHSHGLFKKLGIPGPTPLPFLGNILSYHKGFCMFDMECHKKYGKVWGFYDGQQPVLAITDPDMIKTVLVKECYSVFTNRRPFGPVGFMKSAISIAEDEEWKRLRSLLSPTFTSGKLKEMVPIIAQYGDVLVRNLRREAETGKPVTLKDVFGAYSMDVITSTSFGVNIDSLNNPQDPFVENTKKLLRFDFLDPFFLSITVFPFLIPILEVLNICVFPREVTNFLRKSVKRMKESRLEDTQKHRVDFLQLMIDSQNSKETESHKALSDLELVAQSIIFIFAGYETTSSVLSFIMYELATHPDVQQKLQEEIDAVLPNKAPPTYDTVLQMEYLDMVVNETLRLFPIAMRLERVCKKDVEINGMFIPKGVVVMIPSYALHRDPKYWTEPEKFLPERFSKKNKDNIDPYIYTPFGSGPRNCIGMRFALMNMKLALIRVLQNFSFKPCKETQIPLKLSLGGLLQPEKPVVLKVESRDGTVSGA
structure (smiles),measurement,setting,value
CCc1cccc2c(-c3ccccc3)c3c(nc12)OCC3,Potency,[1],0.316 µM (active)
same,Potency,[2],7.94 µM (active)
CCCC[C@@H]1C[C@H]1C(NC(=O)Cc1ccccc1)c1ccc(Cl)cc1 (stereo not given in full),Potency,[1],2.51 µM (active)
same,Potency,[3],inactive
same,Potency,[4],inactive
same,Potency,[2],0.0501 µM (active)
CCC/C=C(\CCC)C(NS(=O)(=O)c1ccc(C(F)(F)F)cc1)c1ccccc1 (stereo not given),Potency,[1],7.94 µM (active)
same,Potency,[4],inactive
same,Potency,[2],0.398 µM (active)
COC(=O)[C@@]1(Cc2ccccc2)[C@H]2c3cc(C(=O)N4CCCC4)n(CC4CC4)c3C[C@H]2CN1C(=O)c1ccccc1,Potency,[1],inactive
same,Potency,[5],inactive
same,Potency,[4],inactive
same,Potency,[2],3.16 µM (active)
C=CC(=O)OCC(CO)(COC(=O)C=C)COC(=O)C=C,Potency,[6],> 92 µM
same,Potency,[7],2.02 µM (active)
same,Potency,[3],inactive
same,Potency,[8],15.8 µM (active)
same,Potency,[9],1.58 µM (active)
same,Potency,[10],3.16 µM (active)
same,Potency,[11],inactive
same,Potency,[12],inactive
same,Potency,[13],6.31 µM (active)
same,outcome,[14],inactive
same,max response,[15],1.55% and 0.0188%
same,Potency,[16],5.01 µM (active) and 22.4 µM (active)
CCC/C=C(\CCC)C(NS(=O)(=O)c1ccc(Cl)cc1)c1ccc(C(=O)OC)cc1 (stereo not given),Potency,[1],3.16 µM (active)
same,Potency,[4],inactive
same,Potency,[2],1.58 µM (active)
CCC/C=C(\CCC)C(NS(=O)(=O)c1ccc(Cl)cc1)c1ccccc1 (stereo not given),Potency,[1],12.6 µM (active)
same,Potency,[4],inactive
same,Potency,[2],0.398 µM (active)
COC(=O)[C@H](C)[C@@H]1C[C@@]1(C)[C@@H](NC(=O)OCc1ccccc1)c1ccccc1,Potency,[1],15.8 µM (active)
same,Potency,[3],inactive
same,Potency,[4],inactive
same,Potency,[2],0.316 µM (active)
COC(=O)[C@@]1(Cc2ccccc2)[C@H]2c3cc(C(=O)N4CCCC4)n(C)c3C[C@H]2CN1C(=O)c1ccccc1,Potency,[1],25.1 µM (active)
same,Potency,[3],inactive
same,Potency,[4],inactive
same,Potency,[2],3.98 µM (active)
COc1cc(/C=C\C(=O)CC(=O)/C=C\c2ccc(O)c(OC)c2)ccc1O,Potency,[1],15.8 µM (active)
same,Potency,[3],inactive
same,Potency,[2],2.51 µM (active)
COC(=O)[C@@]1(Cc2ccccc2)[C@H]2c3cc(C(=O)N4CCCC4)n(Cc4ccccn4)c3C[C@H]2CN1C(=O)c1ccccc1,Potency,[1],inactive
same,Potency,[5],inactive
same,Potency,[4],inactive
O=C(/C=C/c1ccc(O)c(O)c1)OC1C[C@](O)(C(=O)O)C[C@@H](O)[C@H]1O (stereo not given in full),Potency,[6],> 92 µM
same,Potency,[7],> 92 µM
same,Potency,[3],inactive
same,Potency,[8],inactive
same,Potency,[9],inactive
same,Potency,[10],inactive
same,Potency,[11],inactive
same,Potency,[12],inactive
same,Potency,[13],inactive
same,outcome,[14],inactive
same,max response,[15],-2.67% and 0.743%
same,max response,[16],5.94% and -3.39%
same,Potency,[17],inactive
CCC/C=C(\CCC)C(NC(=O)OCC(C)C)c1ccc(C(=O)OC)cc1 (stereo not given),Potency,[1],15.8 µM (active)
same,Potency,[5],inactive
same,Potency,[4],inactive
COC(=O)[C@@]1(Cc2ccccc2)[C@@H]2C(=CC(=O)[C@H]2CC(=O)C(=O)N(C)C)CN1C(=O)c1ccccc1,Potency,[1],inactive
same,Potency,[4],inactive
O=C(Cc1ccccc1I)Nc1ccccc1,Potency,[1],12.6 µM (active)
same,Potency,[3],inactive
same,Potency,[2],6.31 µM (active)
CCC[C@@H]1C[C@@]1(CCC)C(NC(=O)c1ccccc1)c1cccc(Cl)c1 (stereo not given in full),Potency,[1],inactive
same,Potency,[3],inactive
same,Potency,[4],inactive
COC(=O)[C@H](C)[C@H]1C[C@]1(C)[C@H](NC(=O)OCc1ccccc1)c1ccccc1,Potency,[1],15.8 µM (active)
same,Potency,[5],inactive
same,Potency,[4],inactive
same,Potency,[2],0.251 µM (active)
CC1=C(\C=C/C(C)=C/C=C\C(C)=C\CO)C(C)(C)CCC1,Potency,[1],inactive
same,Potency,[3],inactive
same,Potency,[2],inactive
CCC/C=C(\CCC)C(NP(=O)(c1ccccc1)c1ccccc1)c1ccc(-c2ccccc2)cc1 (stereo not given),Potency,[1],2.51 µM (active)
same,Potency,[3],inactive
same,Potency,[4],inactive
same,Potency,[2],7.94 µM (active)
CCCC[C@@H]1C[C@H]1C(NC(=O)c1ccco1)c1ccccc1 (stereo not given in full),Potency,[1],2 µM (active)
same,Potency,[3],inactive
same,Potency,[4],inactive
same,Potency,[2],1.26 µM (active)
CCCC/C=C/C(NC(=O)Oc1cccc(C(F)(F)F)c1)c1ccccc1 (stereo not given),Potency,[1],2.51 µM (active)
same,Potency,[5],inactive
same,Potency,[4],inactive
same,Potency,[2],3.16 µM (active)
CCC/C=C(\CCC)C(NC(=O)c1ccc(C(F)(F)F)cc1)c1ccccc1 (stereo not given),Potency,[1],25.1 µM (active)
same,Potency,[5],inactive
C[C@@H](C(=O)Nc1ccc2ccccc2c1)[C@H]1C[C@]1(C)[C@H](NS(=O)(=O)c1ccc(-c2ccccc2)cc1)c1ccccc1,Potency,[1],15.8 µM (active)
same,Potency,[3],inactive
same,Potency,[4],inactive
CCC/C=C(\CCC)C(NC(=O)C(C)(C)C)c1ccc(C(=O)OC)cc1 (stereo not given),Potency,[1],inactive
same,Potency,[4],inactive
CCC/C=C(\CCC)C(NS(=O)(=O)c1cccs1)c1ccc(C(=O)OC)cc1 (stereo not given),Potency,[1],12.6 µM (active)
same,Potency,[4],inactive
same,Potency,[2],0.794 µM (active)
CCC/C=C(\CCC)C(NC(=O)c1cccs1)c1ccc(C(F)(F)F)cc1 (stereo not given),Potency,[1],3.16 µM (active)
same,Potency,[3],inactive
same,Potency,[4],inactive
same,Potency,[2],0.316 µM (active)
CCC/C=C(\CCC)C(NS(=O)(=O)c1ccccc1)c1ccc(C(F)(F)F)cc1 (stereo not given),Potency,[1],12.6 µM (active)
same,Potency,[4],inactive
same,Potency,[2],7.94 µM (active)
Cc1cccc(O)c1C,Potency,[6],> 92 µM
same,Potency,[7],> 92 µM
same,Potency,[3],inactive
same,Potency,[8],inactive
same,Potency,[9],inactive
same,Potency,[10],inactive
same,Potency,[11],inactive
same,Potency,[12],inactive
same,Potency,[13],inactive
same,outcome,[14],inactive
same,max response,[15],-2.92%
same,max response,[16],-3.02%
same,Potency,[17],inactive
CCCC[C@@H]1C[C@H]1C(NC(=O)c1ccco1)c1ccc(Cl)cc1 (stereo not given in full),Potency,[1],0.794 µM (active)
same,Potency,[2],0.316 µM (active)
CCC/C=C(\CCC)C(NS(=O)(=O)c1ccc(C(F)(F)F)cc1)c1ccc(C(=O)OC)cc1 (stereo not given),Potency,[1],inactive
same,Potency,[4],inactive
same,Potency,[2],2.51 µM (active)
CCC/C=C(\CCC)C(NS(=O)(=O)c1ccc(-c2ccccc2)cc1)c1ccc(C(=O)OC)cc1 (stereo not given),Potency,[1],6.31 µM (active)
same,Potency,[2],1.26 µM (active)
